Source: PubChem
Hits are enriched below; roughly 3.3% of the tested compounds scored in any of these assays.
MBD2 DNA inh – inhibitors of human MBD2 binding to methylated oligonucleotide; Q9UBB5; TR-FRET; inhibition, % at 4.4 µM; actives 0.31% (n = 370,000); AID 686964; in the data active means inhibition above about 13%
PfG6PD inh – PfG6PD (Plasmodium falciparum) enzyme inhibition; PfGluPho enzyme, NADPH resazurin-diaphorase fluorescence; actives 0.78% (n = 350,000); AID 504690; inhibition, % at 20 µM;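 active means inhibition reaching at least a set limit at 20 µM in the primary screen, cut at about 59% in these data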;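 further: 0% = DMSO wells with substrate and 100% = DMSO wells lacking glucose-6-phosphate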
PRMT1 FP inh – inhibitors of human PRMT1 | Q99873 | recombinant PRMT1, activity-based probe fluorescence polarization | inhibition, % at 2.79 µM | actives 1.3% (n = 370,000);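 active means inhibition above about 21% made by adding two undisclosed values, limit read from the data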
Target sequence (Q99873 whole entry, looked up): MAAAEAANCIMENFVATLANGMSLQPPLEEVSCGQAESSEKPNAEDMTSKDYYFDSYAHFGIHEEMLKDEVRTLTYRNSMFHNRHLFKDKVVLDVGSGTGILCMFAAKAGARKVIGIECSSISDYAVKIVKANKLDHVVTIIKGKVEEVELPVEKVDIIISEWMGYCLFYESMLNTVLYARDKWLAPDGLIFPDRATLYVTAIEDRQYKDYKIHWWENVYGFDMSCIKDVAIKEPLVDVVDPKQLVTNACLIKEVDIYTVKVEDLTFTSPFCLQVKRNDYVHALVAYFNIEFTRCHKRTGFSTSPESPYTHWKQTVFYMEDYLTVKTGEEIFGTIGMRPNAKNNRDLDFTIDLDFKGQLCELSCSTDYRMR
M18AAP inhibitor – blocks P. falciparum M18 aspartyl aminopeptidase; recombinant PfM18AAP, H-Glu-NHMec fluorogenic cleavage; inhibition, % at 7.35 µM; actives 1.2% (n = 290,000); AID 1822;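 active means inhibition above the campaign mean inhibition over all tested compounds plus 3 SD, cut at about 28% in these data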;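 further: 0% = plate median of test compound wells and 100% = 2 mM ZnCl2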
UHRF1 binding – blocks human UHRF1 binding to methylated DNA. Q96T88. UHRF1 binding to methylated oligo, TR-FRET. inhibition, % at 4.4 µM. actives 0.75% (n = 370,000). AID 687016; in the data active means inhibition above about 21%;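 further: UHRF1 SRA domain binding a hemimethylated CpG hairpin DNA probe; 0% = median of test compound wells and 100% = reference inhibitor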
PfGluPho conf – confirmation of Plasmodium falciparum G6PD inhibitors. shares compounds with PfG6PD inh. recombinant PfGluPho, NADPH-diaphorase-resazurin fluorescence. inhibition, % at 20 µM. actives 34% (n = 2,400). AID 504753;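 active means inhibition of at least 50% at 20 µM in any single replicate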;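 further: 0% = DMSO with substrate and 100% = DMSO lacking glucose-6-phosphate substrate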
Diaph ctr 10uM – inhibits diaphorase or oxidizes, flagging false PfG6PD hits | shares compounds with PfG6PD inh | diaphorase-coupled resazurin reduction, fluorescence, NADPH 10 uM | inhibition, % at 20 µM | actives 39% (n = 820);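 active means average inhibition reaching 50% or more with the compound at 20 µM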;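 further: resorufin red fluorescence formed as diaphorase reduces resazurin using NADPH; 0% = DMSO with enzyme and 100% = DMSO without enzyme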
Diaphorase 30uM – diaphorase inhibition or oxidation at 30 uM NADPH; shares compounds with PfG6PD inh; Diaphorase/resazurin coupled assay, resorufin fluorescence; inhibition, % at 20 µM; actives 29% (n = 820);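 active means inhibition averaging 50% or more, tested at 20 µM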;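 further: 0% = DMSO with enzyme and 100% = DMSO wells lacking diaphorase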
Numbers without * were called inactive.

Results for CCN(CC)c1ccc(C(=C2C=CC(=[N+](CC)CC)C=C2)c2ccc(N(CC)CC)cc2)cc1 ?
MBD2 DNA inh: -2; PfG6PD inh: 92*; PRMT1 FP inh: 4; UHRF1 binding: -2; PfGluPho conf: 85*; Diaph ctr 10uM: 35; Diaphorase 30uM: 22

How did CCOc1cccc(-c2c(C(=O)N/N=C/c3sccc3C)nnn2-c2nonc2N)c1 do in these assays?
MBD2 DNA inh: -2; PfG6PD inh: 87*; PRMT1 FP inh: 3; M18AAP inhibitor: -2; UHRF1 binding: -2; PfGluPho conf: 32

How did COc1ccc2nc(C)cc(SCC(=O)N/N=C/c3ccccc3)c2c1 do in these assays?
MBD2 DNA inh: 1; PfG6PD inh: 59; PRMT1 FP inh: 20; M18AAP inhibitor: 18; UHRF1 binding: -2; PfGluPho conf: 11

How did Cc1ccc(S(=O)(=O)Nc2ccccc2-c2ccccc2)cc1 do in these assays?
MBD2 DNA inh: -3; PfG6PD inh: 76*; PRMT1 FP inh: -1; M18AAP inhibitor: -9; UHRF1 binding: -2; PfGluPho conf: 32

Results for O=C(c1ccccc1Cl)N(C(=O)c1ccccc1Cl)c1nccc(-c2cccs2)n1 ?
MBD2 DNA inh: 3; PfG6PD inh: 110*; PRMT1 FP inh: 0; M18AAP inhibitor: -2; UHRF1 binding: 2; PfGluPho conf: 69*; Diaph ctr 10uM: 73*; Diaphorase 30uM: 65*

Results for COc1ccc(N2C(=O)CC(N3CCN(c4ccc(S(C)(=O)=O)cc4)CC3)C2=O)cc1 (stereo not drawn) ?
MBD2 DNA inh: 0; PfG6PD inh: -9; PRMT1 FP inh: 4; M18AAP inhibitor: -22; UHRF1 binding: -65

Results for CCn1c2ccccc2c2cc(/C=N/n3cn[nH]c3=S)ccc21 ?
MBD2 DNA inh: 3; PfG6PD inh: 63*; PRMT1 FP inh: 7; M18AAP inhibitor: 16; UHRF1 binding: -3; PfGluPho conf: 52*; Diaph ctr 10uM: 0; Diaphorase 30uM: 5

Results for O=C(CCc1ccccc1)N[C@H]1[C@@H](OC(=O)c2ccco2)CCC[C@]12C(=O)N(Cc1ccccc1)c1ccccc12 ?
MBD2 DNA inh: 0; PRMT1 FP inh: -1; UHRF1 binding: -1

Results for Cc1cc2nc3ccc(N(C)C)cc3nc2cc1N ?
MBD2 DNA inh: -2; PfG6PD inh: 79*; PRMT1 FP inh: 70*; UHRF1 binding: 2; PfGluPho conf: 32

Results for CCCCCCCCn1c2c(c(=N)c3ccccc31)CCC2 ?
MBD2 DNA inh: -7; PfG6PD inh: -2; PRMT1 FP inh: -1; M18AAP inhibitor: -5; UHRF1 binding: -9

Results for O=C(Nc1cccc(Cl)c1)OC1CCC12CCC(c1ccccc1)CC2 (stereo not drawn) ?
MBD2 DNA inh: -7; PRMT1 FP inh: -6; UHRF1 binding: -2

How did CC(C)Cn1c(N)c(C(=O)COC(=O)c2cc(-c3ccco3)nc3ccccc23)c(=O)n(C)c1=O do in these assays?
MBD2 DNA inh: 8; PfG6PD inh: 71*; PRMT1 FP inh: 1; M18AAP inhibitor: -2; UHRF1 binding: 10; PfGluPho conf: 4

What do the screens show for `c1ccc(-c2ccc(C3=Nn4c(Cn5nnc6ccccc65)nnc4SC3)cc2)cc1`?
MBD2 DNA inh: -1; PfG6PD inh: 72*; PRMT1 FP inh: 1; M18AAP inhibitor: 13; UHRF1 binding: -1; PfGluPho conf: 13

How did CC(Nc1cc(N2CCN(S(C)(=O)=O)CC2)ccc1[N+](=O)[O-])c1ccccc1 (stereo not drawn) do in these assays?
MBD2 DNA inh: -3; PfG6PD inh: 60*; PRMT1 FP inh: 2; M18AAP inhibitor: 5; UHRF1 binding: -4; PfGluPho conf: 25

Results for O=C(N/N=C/c1cccc([N+](=O)[O-])c1)c1ccccc1-n1cccc1 ?
MBD2 DNA inh: -4; PfG6PD inh: 63*; PRMT1 FP inh: 0; M18AAP inhibitor: -5; UHRF1 binding: -1; PfGluPho conf: 44

Results for COc1ccc(S[C@]2(C(=O)N3CCOCC3)CC(=O)N(c3ccc(C#N)cc3)[C@@H]2c2ccc(OC)cc2)cc1 ?
MBD2 DNA inh: 1; PRMT1 FP inh: 5; UHRF1 binding: 1

What do the screens show for `COc1cccc([C@H]2NC(=O)C/C=C/[C@@H](C)[C@@H](c3cccc(OC)c3)NC(=O)C/C=C/[C@H]2C)c1`?
MBD2 DNA inh: 6; PRMT1 FP inh: -1; UHRF1 binding: 0

How did O=C(COc1cccc(F)c1)Nc1nc(-c2ccccn2)cs1 do in these assays?
MBD2 DNA inh: 0; PfG6PD inh: 62*; PRMT1 FP inh: 8; UHRF1 binding: -1; PfGluPho conf: 6

How did NS(=O)(=O)c1cccnc1Nc1cccc(Cl)c1Cl do in these assays?
MBD2 DNA inh: 1; PfG6PD inh: 62*; PRMT1 FP inh: -1; M18AAP inhibitor: 8; UHRF1 binding: -3; PfGluPho conf: 13

Results for COC(=O)[C@]12CCCCC=C1N(CCC1=CCCCC1)C(=O)[C@H](CC(=O)NCCCN1CCCC1=O)C2 ?
MBD2 DNA inh: 1; PRMT1 FP inh: -3; UHRF1 binding: -2

How did O=C(c1ccccc1)C12COc3ccccc3C1ON=C2c1ccccc1 (stereo not drawn) do in these assays?
MBD2 DNA inh: -7; PRMT1 FP inh: -1; UHRF1 binding: -3

What do the screens show for `COC(=O)[C@@]1(Sc2ccc(C)cc2)CC(=O)N(c2ccc(Cl)cc2)[C@@H]1c1ccccc1`?
MBD2 DNA inh: -4; PRMT1 FP inh: 0; UHRF1 binding: 0

What do the screens show for `COCC(=O)Nc1nc(-c2ccccc2)ns1`?
MBD2 DNA inh: 0; PfG6PD inh: -5; PRMT1 FP inh: 0; M18AAP inhibitor: 0; UHRF1 binding: -1

How did S=C(NCc1ccccc1)NCc1ccco1 do in these assays?
MBD2 DNA inh: -5; PfG6PD inh: 18; PRMT1 FP inh: 9; M18AAP inhibitor: 21; UHRF1 binding: 1

What do the screens show for `O=C(CCC(=O)OCC(=O)c1cccc([N+](=O)[O-])c1)Nc1cccc(Cl)c1Cl`?
MBD2 DNA inh: 4; PfG6PD inh: 24; PRMT1 FP inh: 6; M18AAP inhibitor: 0; UHRF1 binding: 3

Results for CC(=O)c1cccc(S(=O)(=O)NC2CCCCCC2)c1 ?
MBD2 DNA inh: 1; PfG6PD inh: -17; PRMT1 FP inh: 1; M18AAP inhibitor: -2; UHRF1 binding: 8

Results for CCc1sc(C(=O)Nc2nc(C)cs2)cc1C ?
MBD2 DNA inh: 4; PfG6PD inh: 61*; PRMT1 FP inh: 2; M18AAP inhibitor: 16; UHRF1 binding: 1; PfGluPho conf: 11

How did CCOC(=O)C1=CCN(S(=O)(=O)c2ccc(Br)cc2)C1c1ccc(F)cc1 (stereo not drawn) do in these assays?
MBD2 DNA inh: 3; PRMT1 FP inh: 0; UHRF1 binding: 0

What do the screens show for `Nc1c(C(=O)Nc2ccc(Cl)c(C(=O)O)c2)sc2nc3c(cc12)CCCC3`?
MBD2 DNA inh: -1; PfG6PD inh: 59*; PRMT1 FP inh: 9; M18AAP inhibitor: 9; UHRF1 binding: 2; PfGluPho conf: 10

What do the screens show for `COc1cccc(-c2c(C(=O)N/N=C/c3ccc(C)o3)nnn2-c2nonc2N)c1`?
MBD2 DNA inh: 3; PfG6PD inh: 66*; PRMT1 FP inh: 4; M18AAP inhibitor: -2; UHRF1 binding: -2; PfGluPho conf: 56*; Diaph ctr 10uM: 27; Diaphorase 30uM: 19
